Screening data from PubChem BioAssay.
Sampled rows, rich in hits. Any-hit rate of the full collection: about 2.4%.
MEKK2 mut-MEK5: signal of MEK5 binding to mutant human MEKK2 PB1 domain | bead flow cytometry, Alexa488-MEK5 binding to MEKK2 mutant | percent response, % at 10 µM | hit rate 0.35% among 290,000 | AID 1530; in the data active = percent response above about 24%, passing the limit was not always enough
Pf gametocyte: P. falciparum stage V gametocyte viability inhibition; inhibition, % at 10.9 µM; P. falciparum stage V gametocytes, ATP luminescence, 24 h; hit rate 0.065% among 150,000;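 active = inhibition above the mean plus 3 SD of compounds within the control limits, set per campaign, cut at about 38% in these data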;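 note: 0% = DMSO wells and 100% = medium only without gametocytes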
MEKK2 WT-MEK5: raises or lowers MEK5 binding to wildtype human MEKK2 PB1 domain | Q9Y2U5 | bead flow cytometry, Alexa488-MEK5 binding to MEKK2 WT; actives lie on both sides | binding response (% of control), % at 10 µM | hit rate 1.1% among 290,000; in the data active = binding response below about 67% or above about 130%
MEKK3 PB1 HTS: modulators (inhibitors or enhancers) of MEK5 binding to human MEKK3 PB1 domain. bead-based flow cytometry, Alexa488-MEK5 binding to MEKK3; actives lie on both sides; 0 = blocked by unlabeled MEK5, 100 = vehicle. AID 1529. Q99759. binding response (% of control), % at 10 µM. hit rate 1.4% among 290,000;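 active = binding response more than 3 SD above or below the average of its plate-row segment, actives on both sides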;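 note: Alexa488 bead fluorescence after subtracting the streptavidin-only scavenger bead signal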
Target sequence (Q99759 whole entry, looked up, the tested form may be a part): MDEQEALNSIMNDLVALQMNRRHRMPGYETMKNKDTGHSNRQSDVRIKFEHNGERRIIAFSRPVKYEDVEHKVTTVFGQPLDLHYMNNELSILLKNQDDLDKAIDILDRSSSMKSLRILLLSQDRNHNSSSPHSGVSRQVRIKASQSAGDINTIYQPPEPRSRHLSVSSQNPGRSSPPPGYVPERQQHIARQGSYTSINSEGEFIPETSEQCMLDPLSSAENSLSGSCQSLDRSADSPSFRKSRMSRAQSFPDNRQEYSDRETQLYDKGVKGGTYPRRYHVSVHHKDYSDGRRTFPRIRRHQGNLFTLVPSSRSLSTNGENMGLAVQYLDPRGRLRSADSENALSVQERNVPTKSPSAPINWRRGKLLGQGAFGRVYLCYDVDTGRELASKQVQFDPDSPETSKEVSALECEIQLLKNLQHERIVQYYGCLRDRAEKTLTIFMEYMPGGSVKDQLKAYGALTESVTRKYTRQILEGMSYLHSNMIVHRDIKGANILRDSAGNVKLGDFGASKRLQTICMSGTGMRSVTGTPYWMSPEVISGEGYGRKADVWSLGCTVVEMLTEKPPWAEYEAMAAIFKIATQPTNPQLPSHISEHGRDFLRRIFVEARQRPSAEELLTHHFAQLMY
Arbovirus inh: arbovirus infection inhibition; arbovirus infection cell-based antiviral screen; inhibition, % at 10 µM; hit rate 0.37% among 200,000; AID 1251; in the data active = inhibition above about 30%
MEKK2wt confirm: raises or lowers MEK5 binding to wildtype human MEKK2, retest; hit rate 2.4% among 5,900; binding response (% of control), % at 10 µM; bead flow cytometry, Alexa488-MEK5 binding to MEKK2 WT; actives lie on both sides; AID 1892; shares compounds with MEKK3 PB1 HTS; in the data active = binding response below about 16% or above about 210%; inactive = in between
MEKK2mut confirm: signal of MEK5 binding to mutant human MEKK2, retest | bead flow cytometry, Alexa488-MEK5 binding to MEKK2 mutant | hit rate 2% among 5,900 | AID 1893 | shares compounds with MEKK3 PB1 HTS | percent response, % at 10 µM; in the data active = percent response mostly above about 71%, no sharp cut-off; inactive = mostly below about 38%;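 note: higher means compound restores mutant binding toward wildtype level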
MEKK3-MEK5 inh: MEKK3-MEK5 PB1 inhibition, single concentration confirmation. bead flow cytometry, Alexa488-MEK5 binding to MEKK3; active compounds read low. AID 1894. binding response (% of control), % at 10 µM. hit rate 1.8% among 5,900. shares compounds with MEKK3 PB1 HTS;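 active = binding response below 72% of control, or above a set upper limit, though filed actives all read lower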;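 note: 100% = DMSO only wells and 0% = binding blocked by excess unlabeled MEK5; lower values mean stronger disruption of MEK5 binding to MEKK3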
* hit, by the source's call; . = not tested or not shown; ! = a repeat was not active; [ ] = remark or other dose.

SMILES | MEKK2 mut-MEK5 | Pf gametocyte | MEKK2 WT-MEK5 | MEKK3 PB1 HTS | Arbovirus inh | MEKK2wt confirm | MEKK2mut confirm | MEKK3-MEK5 inh
COCCCN1C(=O)C(=O)/C(=C(/O)c2ccc(OC)cc2)C1c1ccc(O)c(OC)c1 (centres undefined) | 3 | . | 99 | 100 | 12 | . | . | .
CSc1ccccc1NC(=O)CN(c1cccc(C)c1)S(C)(=O)=O | -11 | . | 81 | 67*[inhibitor] | -4 | 98 | -7 | 98
CCCNS(=O)(=O)c1ccc(OCC(=O)N2CCCC2)cc1 | -4 | 18 | 98 | 94 | 2 | . | . | .
CC(C)(C)C(=O)NC(=S)NCCc1ccccc1 | -39 | . | 1.0*[inhibitor] | 1.0*[inhibitor] | -2 | 102 | 0 | 105
CC1N(C)c2cc(NC(=O)c3ccco3)c(P(=O)(Nc3ccc([N+](=O)[O-])cc3)N3CCOCC3)cc2C1(C)C (centres undefined) | -3 | . | 85 | 104 | -13 | . | . | .
CC(NC(=S)NCCc1ccccc1)C(c1cccs1)N1CCN(Cc2ccccc2)CC1 (centres undefined) | 14 | . | 138* | 81 | -14 | 148 | 35 | 113
COc1cc(NC(=O)C2CCCN(c3ncccn3)C2)cc(OC)c1 (centres undefined) | -1 | . | 86 | 63*[inhibitor] | -10 | 85 | -10 | 87
COc1cc(/C=N/NC(N)=O)ccc1OC(=O)c1cccs1 | -3 | 0 | 98 | 99 | 1 | . | . | .
Cc1cccc2[nH]c(CN(C)Cc3nc(CC4CC4)no3)nc12 | -8 | . | 94 | 101 | 12 | . | . | .
CCOc1ccccc1NC(=S)N1C2CCC1CC(NC(=O)NC13CC4CC(CC(C4)C1)C3)C2 (centres undefined) | -16 | -3 | 79 | 72*[inhibitor] | -26 | 95 | -3 | 102
CC(C)C(=O)Nc1nnc(SCC(=O)NC2CC2)s1 | -15 | . | 11*[inhibitor] | 7.0*[inhibitor] | 5 | 100 | -4 | 101
CCOc1c(C)cc(-c2ncccc2O)cc1C | 0 | -18 | 96 | 130*! | 1 | 101 | -7 | 99
Cn1cc(CN2CCN(c3ccccc3)CC2)c2ccccc21 | -9 | . | 92 | 73*[inhibitor] | 36* | 112 | 10 | 108
CCN(CC)CCNC(=O)c1cc(-c2cccnc2)nc2ccc(S(=O)(=O)N3CCC(C)CC3)cc12 | 6 | . | 122 | 104 | . | . | . | .
CSc1ccc(/C=N/N2CCN(C)CC2)cc1 | -4 | . | 99 | 93 | 7 | . | . | .
O=S(=O)(c1ccccc1)N1N=C(c2ccccc2)CC1c1ccco1 (centres undefined) | -11 | . | 87 | 93 | . | . | . | .
O=C1c2ccccc2S(=O)(=O)c2cc(C(=O)N3CCC(C(=O)N4CCCCC4)CC3)ccc21 | -8 | -17 | 82 | 69 | . | . | . | .
COc1ccc(/C=N/N=C2\SC(CC(=O)O)C(=O)N2c2ccccc2)c(OC)c1 (centres undefined) | -1 | -10 | 95 | 96 | 3 | . | . | .
C=CCN(CC=C)C(=O)CN1C(=O)NC(Cc2c[nH]c3ccccc23)C1=O (centres undefined) | 6 | . | 106 | 105 | . | . | . | .
O=C(Nc1ccc(C2=NCCN2)cc1)c1ccc(C(=O)Nc2ccc(C3=NCCN3)cc2)c([N+](=O)[O-])c1 | 32 | . | 151* | 63*[inhibitor] | . | 104 | 6 | 46*
O=C(Cc1c[nH]c2ccccc12)NCc1cccs1 | 0 | 1 | 108 | 136* | -9 | 95 | -13 | 96
Cc1ccc(SC(C)C(=O)N2CCC(C(N)=O)CC2)cc1 (centres undefined) | 1 | 9 | 83 | 93 | 0 | . | . | .
CCn1c(C(=O)O)c(CC(=O)N(C)c2ccc(OC)cc2OC)c2ccccc21 | 5 | . | 104 | 102 | . | . | . | .
COc1ccc(C2=NN(CC(=O)NCc3ccco3)C(=O)CC2)cc1 | 0 | . | 108 | 130* | -4 | 105 | 3 | 102
O=C(CSc1nc2ccccc2c(=O)n1-c1ccccc1)N1CCN(CCO)CC1 | -21 | 0 | 3.0*[inhibitor] | 2.0*[inhibitor] | 0 | 96 | 1 | 104
SMILES | MEKK2 mut-MEK5 | Pf gametocyte | MEKK2 WT-MEK5 | MEKK3 PB1 HTS | Arbovirus inh | MEKK2wt confirm | MEKK2mut confirm | MEKK3-MEK5 inh
CC(C)(C)CC(=O)Nc1ccc(-c2cn3cccnc3n2)cc1 | -2 | . | 97 | 97 | . | . | . | .
Cc1nnc(SCSc2nnc(C)s2)s1 | 12 | . | 101 | 104 | 1 | . | . | .
CCOC(=O)Cc1csc(NC(=O)c2sc3nc4cc(C)ccc4cc3c2N)n1 | 13 | -11 | 93 | 144* | 9 | 110 | 13 | 110
CC[N+]1(CC)CC2CCC(C)(C1)C2(C)C (centres undefined) | 0 | . | 101 | 99 | 3 | . | . | .
COC(=O)c1cc(C(=O)OC)cc(N2C(=O)CC(NNC(=O)c3ccc(C)cc3)C2=O)c1 (centres undefined) | -1 | 21 | 89 | 61*[inhibitor] | 1 | 102 | 4 | 102
O=[N+]([O-])c1ccc(Cl)cc1N1CCOCC1 | 0 | 13 | 98 | 100 | -3 | . | . | .
COc1ccc(NC(=O)/C(C#N)=C/c2cc(C)n(-c3ccc(N4CCOCC4)c([N+](=O)[O-])c3)c2C)cc1 | 0 | -4 | 102 | 132* | -10 | 102 | 3 | 106
O=C(CNC(=S)NC(=O)c1ccc(F)cc1)c1ccccc1 | 2 | -4 | 107 | 136* | -3 | 103 | -2 | 101
COc1ccccc1NC(=O)c1ccc(SCC(=O)NCc2ccccc2Cl)c([N+](=O)[O-])c1 | 0 | -9 | 103 | 133* | -7 | 95 | 0 | 103
COc1ccc(-c2nc(C#N)c(N3CCOCC3)o2)cc1OC | -10 | . | 84 | 77*[inhibitor] | -5 | 100 | 2 | 97
CS(=O)(=O)N1CCN(C(=O)COc2ccc3ccccc3c2)CC1 | 29 | -17 | 113 | 132* | . | 100 | -7 | 105
CC(=O)Nc1ccc(C(=O)Nc2nc(-c3cccnc3)cs2)cc1 | -4 | . | 88 | 93 | 25 | . | . | .
Oc1ccc(Br)cc1-c1nc2cnccn2c1NC1CCCCC1 | 6 | . | 102 | 111 | 11 | . | . | .
C#CCOCCOCCOCCNc1nc(N2CCN(C(=O)[C@H]([C@@H](C)CC)n3cc([C@@H](N)CC(C)C)nn3)CC2)nc(N2CCN(C(=O)[C@H](Cc3cc4ccccc4[nH]3)n3cc([C@@H](N)Cc4ccc(O)cc4)nn3)CC2)n1 | 128* | . | 270* | 115 | -9 | 226* | 68 | 108
